# In PubChem BioAssay (NCI):
# The panel holds about 79,000 compounds, 15% with a hit somewhere; the sample as a whole holds those more often. A number with no mark means an inactive call. No stated cut-off is given here; in the data, active means growth inhibition above about 70%; inactive means the rest.
# Assay: NCI Yeast Anticancer Drug Screen. Data for the mlh1 rad18 strain (AID 175)
# Details: S. cerevisiae mlh1 rad18 strain growth inhibition; at 50.0 µM; active compounds read high
# Summary of the method: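 A repair-deficient yeast strain is exposed to test compound, and growth is scored relative to vehicle-treated controls.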
row,SMILES,growth inhibition [%]
1,O=C1OC(c2ccc([N+](=O)[O-])cc2)=N/C1=C\c1ccc(Cl)c(Cl)c1,46.2
2,CCOC(=O)C(C)(Cc1ccco1)C(=O)OCC,-12.3
3,CC(=O)c1cccc(NC(=O)Oc2ccc(Cl)cc2Cl)c1,4.3
4,CCOC(=O)c1[nH]n(-c2ccccc2)c(=O)c1/C=N/C(=S)Nc1ccccc1,-7.85
5,CCOC(=O)NN(C(=O)OCC)C(C)(C)C(C)=O,12.1
6,CCOC(=O)C(=CC(C)(C)C)C(=O)OCC,10
7,Cc1ccc(NC(=S)SCc2ccc([N+](=O)[O-])cc2)cc1C,2.95
8,O=C(Cc1ccccc1)Nc1ccccc1,17.9
9,COC(=O)Nc1c2c(nc3ccccc13)-c1ccccc1C(C)(C)C2OC (stereo unspecified),67
10,N=c1c2ccccc2nc2oc3ccccc3n12,6.5
11,CCCCCOS(C)(=O)=O,-20.1
12,NC(=S)N/N=C/c1ccc2c(c1)OCO2,13.1
13,O=C1NC(=O)C(=Nc2cccc3c(=O)[nH][nH]c(=O)c23)C(c2nc3ccccc3s2)C1=O (stereo unspecified),4.7
14,COC(=O)/C(=C\c1ccccc1[N+](=O)[O-])c1ccc2c(c1)OCO2,14.4
15,CN=C(N)SCCCCCCSC(N)=NC,4.15
16,Cn1c(=S)[nH]c2cc(Cl)c(Cl)cc21,20.4
17,Cc1n(C)nn[n+]1C,-16.5
18,CCOC(=O)c1cc(CC)sc1N,-12.5
19,CNS(=O)(=O)c1ccc(N)cc1,2.9
20,N#CCCOCCNCCSC(=O)c1ccccc1,4.25
21,CCOC1(C)OC2OC(COC(C)=O)C(OC(C)=O)C(OC(N)=O)C2O1 (stereo unspecified),15.2
